Bioassay records: PubChem BioAssay, several laboratories
EP2 antag = blocks the human prostaglandin E2 receptor EP2 | hit rate 0.52% among 260,000 | C6 glioma cells expressing human EP2, cAMP TR-FRET; cells stimulated with saturating PGE2 | inhibition, % at 25 µM | P43116;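 active = percent inhibition above 40 after rounding to a whole number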;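 also: rat C6 glioma host cells with rolipram phosphodiesterase inhibitor present; the protocol text gives 20 µM as final concentration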
Target sequence (P43116 whole entry, looked up): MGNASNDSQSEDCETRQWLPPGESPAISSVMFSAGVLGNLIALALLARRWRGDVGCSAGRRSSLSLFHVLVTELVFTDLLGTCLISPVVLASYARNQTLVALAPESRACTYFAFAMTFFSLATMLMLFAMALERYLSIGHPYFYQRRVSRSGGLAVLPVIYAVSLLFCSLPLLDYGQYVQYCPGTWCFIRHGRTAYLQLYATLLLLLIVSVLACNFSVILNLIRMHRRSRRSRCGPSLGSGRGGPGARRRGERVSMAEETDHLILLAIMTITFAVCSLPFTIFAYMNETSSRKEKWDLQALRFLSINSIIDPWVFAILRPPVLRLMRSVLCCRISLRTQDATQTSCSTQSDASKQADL
PERK inhibitor = human PERK inhibition, primary cell-based screen | Q9NZJ5 | CHO PERK-DD fusion, SEAP luminescence translation reporter | inhibition, % at 5.6 µM | hit rate 0.17% among 220,000 | AID 1416;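 active = inhibition above the mean inhibition of all tested compounds plus 3 SD, set separately per screening campaign, cut at about 2.9% in these data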;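 also: PERK kinase domain activated by AP20187 dimerizer at 100 nM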
EP2 mod = modulates human prostaglandin E2 receptor EP2 signaling; P43116; EP2-expressing cells, cAMP HTRF FRET, PGE2 co-stimulation; induction, % at 25 µM; hit rate 0.83% among 260,000;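 active = compounds whose cAMP rise, as percent of the full-agonist control response, exceeds 60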;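 also: rat C6 glioma line stably carrying human EP2 under a CMV promoter; the protocol text gives 20 µM as final concentration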
eIF4E-4G inh = inhibitors of eIF4E and eIF4G interaction in translation initiation; hit rate 0.37% among 220,000; TR-FRET eIF4E-eIF4GI(517-606) binding, 2 h; inhibition, % at 21.7 µM; P63073+Q04637;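 active = inhibition above about 30%, limit read from the data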
EP2 cAMP induct = EP2 receptor cAMP induction, counter-screens negative; shares compounds with EP2 mod; C6 glioma EP2 cells, cAMP HTRF induction; plus low (about EC15) PGE2 agonist; calls only at 20 µM (by protocol); hit rate 47% among 1,300;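 active = cAMP induction above 50% in the main assay while under 30% in all four parallel counter assays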;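 also: rat C6 glioma cells stably expressing human EP2 receptor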
Of the large screens only hits and unclear results are named; the others gave an inactive call (follow-up assays come after a bar, where shown); ! = a repeat was not active. Compounds with a hit are over-represented: about 1.8% of the library has one in this group of screens.

Cn1ccnc1C1(O)CC2CCC(C1)N2CC(=O)Nc1ccc(N2CCOCC2)cc1 (stereo not given)	none (no result: EP2 antag, PERK inhibitor, eIF4E-4G inh)
CC(=O)Oc1c2c(c(CC=C(C)C)c3c1C(=O)C1=C[C@@H]4CC5C(C)(C)OC(C/C=C(\C)C(=O)O)(C4=O)[C@@]15O3)OC(C)(CCC=C(C)C)C=C2 (stereo not given in full)	none (no result: PERK inhibitor, eIF4E-4G inh)
COc1cc2cc(c1Cl)N(C)C(=O)C[C@H](OC(=O)C(C)C)[C@]1(C)O[C@H]1[C@@H](C)[C@H]1C[C@](O)(NC(=O)O1)[C@@H](OC)/C=C\C=C(\C)C2	EP2 antag 52 (no result: PERK inhibitor, eIF4E-4G inh)
O=C1NC(=O)N(c2ccccc2)C(=O)/C1=C/C=C/c1ccco1	EP2 antag 47
C[C@@H]1CC[C@@H]2N(C1)C[C@@H]1[C@](O)([C@H](O)C[C@]3(O)[C@H]4CC[C@@H]5[C@]6(O)O[C@@]4(C[C@@]13O)[C@@]5(C)CC[C@H]6O)[C@@]2(C)O	EP2 antag 48 (no result: PERK inhibitor, eIF4E-4G inh)
CC(=O)[C@H]1CC[C@H]2[C@@H]3CC[C@H]4C[C@H](O)CC[C@]4(C)[C@H]3C(=O)C[C@]12C	none
Cc1ccc(N2C(=O)NC(=O)/C(=C\C=C\c3ccco3)C2=O)cc1C	EP2 antag 88
Nc1ccc(Cl)cc1C(=O)c1ccccc1Cl	EP2 mod 67 | EP2 cAMP induct active
C=CCN1C(=O)NC(=O)/C(=C/C=C/c2ccccc2)C1=O	EP2 antag 129
CCOc1ccc(CN2CCNCC2)cc1	none (no result: PERK inhibitor, eIF4E-4G inh)
CCCCCn1c(=O)c(C(=O)NCc2ccco2)c(O)c2ccccc21	none
O=C(CN1C(=O)CN=C(c2ccccc2Cl)c2c1sc1c2CCCC1)N1CCOCC1	none (no result: PERK inhibitor, eIF4E-4G inh)
CC1(C)CC(=N[N-]C(N)=[SH+])CC(C)(C)N1.CC1(C)CC(=N[N-]C(N)=[SH+])CC(C)(C)N1.[Ni]	EP2 antag 51 (no result: PERK inhibitor, eIF4E-4G inh)
COC(=O)C1C=C2c3cccc4[nH]cc(c34)CC2N(C)C1 (stereo not given)	none
CN1C[C@@H](C(=O)N[C@@]2(C)O[C@@]3(O)[C@H]4CCCN4C(=O)[C@@H](Cc4ccccc4)N3C2=O)C=C2c3cccc4[nH]cc(c34)C[C@@H]21	EP2 antag 66 (no result: PERK inhibitor, eIF4E-4G inh)
CCCSc1ncc(CN2C3CCC2CC(O)(c2ccc(F)cc2)C3)cn1 (stereo not given)	none (no result: PERK inhibitor, eIF4E-4G inh)
CCN1CC2(CO)CCC(O)C34C5CC6C(OC)CC(O)(C5C6OC)C(O)(C(OC)C23)C14 (stereo not given)	none (no result: PERK inhibitor, eIF4E-4G inh)
N=c1c(C(N)=O)cc(Cl)cn1Cc1ccccc1	none (no result: PERK inhibitor, eIF4E-4G inh)
O=C1NC(=O)C(=Cc2ccc(Br)s2)C(=O)N1	EP2 antag 115 (no result: PERK inhibitor, eIF4E-4G inh)
CC1Oc2cc3c(-c4c(O)cc(O)c5c(O)c6c(cc45)OC(C)C(C)C6=O)c(O)cc(O)c3c(O)c2C(=O)C1C (stereo not given)	eIF4E-4G inh 56
CC[C@@H]1C(=O)OC[C@@H]1Cc1cncn1C	EP2 mod 80! | EP2 cAMP induct inactive
Nc1c(C(=O)Nc2ccc([As](=O)(O)O)cc2)cnc2nnnn12	EP2 antag 52 (no result: PERK inhibitor, eIF4E-4G inh)
CC(=O)Cc1c[nH]c2ccccc12	eIF4E-4G inh 97
O=C(O)c1cccc([As]=[As]c2cccc(C(=O)O)c2)c1 (stereo not given)	EP2 antag 42 (no result: PERK inhibitor, eIF4E-4G inh)
CC[C@H]1C(=O)OC[C@@H]1Cc1cncn1C	none (no result: PERK inhibitor, eIF4E-4G inh)
Cc1ccc(CN2C(=O)CN=C(c3ccccc3)c3ccccc32)cc1	EP2 mod 68 | EP2 cAMP induct inactive
Nc1ccc(Br)cc1C(=O)c1ccccc1	EP2 mod 83 | EP2 cAMP induct active
O=C1NC(=S)N(c2ccc(F)cc2)C(=O)/C1=C/c1ccco1	none (no result: PERK inhibitor, eIF4E-4G inh)
CCCN1CCc2cccc3c2[C@H]1Cc1ccc(O)c(O)c1-3	EP2 antag 43! (no result: PERK inhibitor, eIF4E-4G inh)
CC(=O)C1CC[C@H]2C3CC[C@H]4C[C@H](O)CC[C@]4(C)C3CC[C@]12C (stereo not given in full)	none (no result: PERK inhibitor, eIF4E-4G inh) | EP2 cAMP induct inactive
CC1CC(C)CN(C(=O)CN2C3CCC2CC(O)(c2nccn2C)C3)C1 (stereo not given)	none (no result: EP2 antag, PERK inhibitor, eIF4E-4G inh)
C=CCc1cc(CN2C3CCC2CC(O)(c2nccn2C)C3)cc(OC)c1OC (stereo not given)	none (no result: PERK inhibitor, eIF4E-4G inh)
COc1ccc(C)cc1CN1C2CCC1CC(O)(c1ccccc1F)C2 (stereo not given)	none (no result: PERK inhibitor, eIF4E-4G inh)
O=C(c1cccs1)c1cn(Cc2ccccc2Cl)c2ccccc12	EP2 mod 74 | EP2 cAMP induct inactive
O=[As](O)(O)c1ccc(Cc2ccc([As](=O)(O)O)cc2)cc1	EP2 antag 93 (no result: PERK inhibitor, eIF4E-4G inh)
Cc1cccc(N2C(=O)NC(=O)/C(=C\C=C\c3ccco3)C2=O)c1	EP2 antag 44
CCCCn1c(=O)c(C(=O)NCc2ccco2)c(O)c2ccccc21	EP2 mod 67 | EP2 cAMP induct active
FC(F)(F)c1nc2ccc(SSc3ccc4nc(C(F)(F)F)[nH]c4c3)cc2[nH]1	EP2 antag 79 (no result: PERK inhibitor, eIF4E-4G inh)
C[C@]12CCC(=O)C=C1CCC1C2CC[C@@]2(C)C1CC[C@@H]2O (stereo not given in full)	EP2 mod 73 (no result: PERK inhibitor, eIF4E-4G inh) | EP2 cAMP induct active
C#CCOc1cccc(CN2C3CCC2CC(O)(c2cccc(F)c2)C3)c1 (stereo not given)	none (no result: PERK inhibitor, eIF4E-4G inh)
N#Cc1ccccc1Cn1cc(C(=O)c2cccs2)c2ccccc21	none
O=C1NC(=O)N(Cc2ccccc2)C(=O)/C1=C\C=C\c1ccco1	EP2 antag 63
CCn1nc(-c2ccccc2)nc2c(=O)n(C)c(=O)nc1-2	EP2 antag 43
Nc1ccc([As](=O)(O)O)cc1	none
CSc1ncc(CN2C3CCC2CC(O)(c2ccccc2F)C3)cn1 (stereo not given)	none (no result: PERK inhibitor, eIF4E-4G inh)
O=C1NC(=S)N(c2ccc(F)cc2)C(=O)/C1=C\c1ccoc1	eIF4E-4G inh 34
CCCn1nc(CC(=O)N2CCCCC2CN2CCCCC2)c2ccccc2c1=O (stereo not given)	none (no result: PERK inhibitor, eIF4E-4G inh)
CCOC(=O)c1c(C)n(Cc2ccco2)c2ccc(OC)cc12	EP2 mod 64
CCn1ncc(CN2C3CCC2CC(O)(c2ccccc2F)C3)c1C (stereo not given)	none (no result: PERK inhibitor, eIF4E-4G inh)
CN1CCN(CC(C)(C)CN2C3CCC2CC(O)(c2ccccc2F)C3)CC1 (stereo not given)	none (no result: PERK inhibitor, eIF4E-4G inh)
Cc1ccc(N2C(=O)NC(=O)/C(=C\C=C\c3ccco3)C2=O)cc1	none
